From PubChem BioAssay AID623868 (Vanderbilt High Throughput Screening Facility, 2012)
About 760 (36%) of roughly 2,100 compounds were called active.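 How the source made its calls: active means thallium-flux fluorescence traces judged by eye to show enhanced or reduced glutamate response, manual score 1 or -1, so both directions (some results past the limit were not filed as active); inactive means the rest, including fluorescent or raised-baseline compounds.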 These entries were drawn from the full list.

Test: thallium influx changes without GIRK channels – cell-based, HEK-293 rmGlu8, no GIRK, thallium flux, counter-screen for GIRK activator project, confirmation (AID 623868);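 further: extra codes mark interference with 3 for fluorescent and 4 for baseline rise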
Conditions: thallium flux fluorescence, at 10 µM, actives lie on both sides, codes: 1 enhancer, -1 blocker, 0 none, thallium stimulus containing EC20 glutamate

Row | Structure (SMILES) | manual score
1 | CCCn1c(SC(C(=O)Nc2cc(C)ccc2OC)c2ccccc2)nc2ccccc2c1=O (stereo unspecified) | 1 (active)
2 | O=C(Nc1nnc(-c2cccs2)o1)c1cccc(F)c1 | 1 (active)
3 | N#C/C(=C/C=C/c1ccccc1)C(=O)Nc1ccccc1 | 0 (inactive)
4 | COc1ccc(OCC(=O)NC(=S)Nc2ccc(N3CCOCC3)c(Cl)c2)cc1 | 0 (inactive)
5 | O=c1sc(N2CCN(c3ccccc3F)CC2)nc2ccsc12 | 0 (inactive)
6 | NS(=O)(=O)c1ccc(S(=O)(=O)N2CCCC2)cc1 | 0 (inactive)
7 | COc1ccc(NC2=Nc3cccc4cccc2c34)cc1OC | 0 (inactive)
8 | COc1ccc(/C=N/n2c(SC)nnc2-c2ccccc2)c(OC)c1OC | -1 (active)
9 | Cn1c(SCC(=O)c2cc3ccccc3o2)nnc1-c1ccccc1 | 0 (inactive)
10 | Cc1cc(N2CCC(C)CC2)n2ncc(-c3ccccc3)c2n1 | 0 (inactive)
11 | COc1ccccc1/C=C/C(=O)NC(=S)N(C)C1CCCCC1 | 1 (active)
12 | NC(=O)SCC(=O)Nc1ccc(Cl)cc1 | 0 (inactive)
13 | Cc1oc(-c2ccccc2F)nc1CS(=O)(=O)CC(=O)NCCN(C)C1CCCCC1 | 0 (inactive)
14 | CCc1c(C)sc(NC(=O)CCc2ccc(OC)cc2)c1C(N)=O | 0 (inactive)
15 | Cc1conc1NC(c1cccs1)c1ccc2cccnc2c1O (stereo unspecified) | 0.5 (inactive)
16 | O=C(NC(=S)N1CCN(c2ccc(Cl)cc2[N+](=O)[O-])CC1)c1ccco1 | 1 (active)

Row | Structure (SMILES) | manual score
17 | NC(=O)SCC(=O)Nc1cccc(Cl)c1 | 0 (inactive)
18 | O=C(NC(=S)Nc1ccccn1)c1cc(-c2ccccc2)nc2ccccc12 | 1 (active)
19 | CCC1(C)Cc2c(sc3[nH]c(=S)n(Cc4ccccc4)c(=O)c23)CO1 (stereo unspecified) | 1 (active)
20 | CC12CCC(C(=O)N(CSC(=S)N/N=C\c3ccccc3O)C1=O)C2(C)C (stereo unspecified) | 1 (active)
21 | CC(C)(C)c1ccc(CN2C3=NCCCN3c3ccccc32)cc1 | 0 (inactive)
22 | Cc1nccn1CCc1nc(N)nc(N)n1 | 0 (inactive)
23 | C/C(=N\NC(=S)Nc1ccc(F)cc1)c1ccc2c(c1)OCCO2 | 1 (active)
24 | N/C(=N/O)c1nc(N2CCCC2)nc(N(c2ccccc2)c2ccccc2)n1 | 0 (inactive)
25 | CCOc1ccc(N2C(=O)CC(SC(=NC)Nc3ccc(F)cc3)C2=O)cc1 (stereo unspecified) | 0 (inactive)
26 | O=C(Nc1nc(-c2ccccc2)c(-c2ccccc2)o1)c1ccc(F)cc1 | 1 (active)
27 | N#CC(C#N)=C1C=C2C=C(N3CCCCCC3)CCC2CC1 (stereo unspecified) | 3 (inactive)
28 | CC(/C=C/c1ccccc1)=N/NC(=O)c1cc([N+](=O)[O-])cc([N+](=O)[O-])c1 | 0 (inactive)
29 | CCC1=NN(C(=O)c2cccc(Br)c2)C(O)(c2ccc(Br)cc2)C1 (stereo unspecified) | 1 (active)
30 | CC(C)OC(=O)c1c(NS(=O)(=O)c2ccccc2)sc2c1CCCC2 | 1 (active)
31 | COCCCN(C(=S)Nc1cccc(Cl)c1)C(C)c1ccncc1 (stereo unspecified) | 0 (inactive)
